Each structure is given as a SMILES string. The campaign covered roughly 1,000 compounds. About 25 (2%) were called active.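 The calls were made as follows: active = fitted rise in melting shift crosses a set limit at or below the top valid dose tested; inconclusive = flat fit at mid-level activity, or a poor quality fit; inactive = the rest.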 Only a sample is shown.

In this assay the target is Fibroblast growth factor 22 (Homo sapiens) (UniProt Q9HCT0). The experiment in a line: binders of human FGF22 protein, dose response, FGF22 synaptogenesis inhibitor project, biophysical, thermal shift, cherry-pick retest (AID 720646). The conditions noted are these: recombinant FGF22 thermal shift, SYPRO orange fluorescence; series mostly up to 38 µM.
Chain of Fibroblast growth factor 22 (Homo sapiens) (Q9HCT0 whole entry, looked up): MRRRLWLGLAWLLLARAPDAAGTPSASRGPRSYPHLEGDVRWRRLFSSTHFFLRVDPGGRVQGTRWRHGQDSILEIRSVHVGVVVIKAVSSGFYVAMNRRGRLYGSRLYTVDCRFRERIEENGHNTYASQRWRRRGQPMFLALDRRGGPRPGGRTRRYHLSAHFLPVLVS
`O=C(N/N=C/c1ccc(OCc2ccccc2)cc1)c1ccc(O)cc1`: the result was inactive. Turning to `CN1C(=O)c2cc(NC(=O)c3cccc(F)c3)ccc2OC[C@@H]2O[C@H](CC(=O)N3CCc4ccccc4C3)CC[C@@H]21`, the outcome was inactive. In the case of `CNC[C@@H]1Oc2ccc(NC(=O)C3CCCCC3)cc2C(=O)N([C@@H](C)CO)C[C@H]1C`, the result was inactive. The result for `O=C(c1ccccc1F)N1CC(=O)N2[C@H](C1)[C@H](c1ccc(-c3ccc(F)cc3)cc1)[C@@H]2CO` reads “inactive”; that for `CCCCN1CC(N2CCN(Cc3cccc(C)c3)CC2)CS1(=O)=O` (stereo unspecified), “inactive”. For the molecule `O=C(Cc1cccnc1)N[C@H]1CC[C@H](CCn2cc(-c3ccccc3F)nn2)O[C@H]1CO`, the outcome was inactive. As for `CC(=O)NC[C@@H]1[C@@H](c2ccccc2)[C@@H](CO)N1C(=O)Cc1cccnc1`, the outcome was inactive. For `O=S(=O)(ON(c1ccccc1)S(=O)(=O)c1ccccc1)c1ccccc1`, the outcome was inactive.

In the case of `O=C1C=CCCN1C(=O)/C=C/c1ccc(F)cc1`, the result was inactive.

As for `CC(=O)N1c2ccc(S(=O)(=O)N3CCC(C(=O)NCc4ccc(F)cc4)CC3)cc2CC1C` (stereo unspecified), the outcome was inactive.

For the molecule `CCCOc1ccc(NC(=O)CC2C(=O)N(C)C(=S)N2Cc2ccc3c(c2)OCO3)cc1` (stereo unspecified), the outcome was inactive. Consider `Cc1cccc(S(=O)(=O)N2C[C@@H](O)COC[C@H]3O[C@H](CC(=O)Nc4ccc(-c5ccccc5)cc4)CC[C@@H]32)c1`, for which the result was inactive. The result for `Cc1c(CCO)sc[n+]1CC(=O)OC12CC3CC(CC(C3)C1)C2` reads “inactive”; that for `COc1cc(NC(=O)c2ccc3c(c2)OCO3)ccc1NC(=O)c1cccs1`, “inactive”; that for `O=C(N[C@@H]1C=C[C@H](CC(=O)N2CCCCC2)O[C@H]1CO)c1cccc(F)c1`, “inactive”. Take `CS(=O)(=O)c1ccc2nc(NC(=O)c3ccc(Cl)nc3)sc2c1`: the result was inactive. Regarding `CC(=O)Nc1ccc(S(=O)(=O)N(CCc2ccccc2)CC(=O)N/N=C/c2ccc(C(=O)O)cc2)cc1`, the outcome was inactive. For `COCCN(C(=O)C(C)C)c1nnc(-c2ccc(C(C)(C)C)cc2)s1`, the outcome was inactive. In the case of `Cc1ccc(NC(=O)Nc2cccnc2)cc1`, the result was inactive. With `CN1C(=O)c2cccc3c(N)ccc(c23)C1=O`, the outcome was inactive. Turning to `O=C(N/N=C/c1ccc([N+](=O)[O-])cc1)c1c[nH]c2ccccc12`, the result was inactive.

For the molecule `O=C(Nc1ccccc1F)N1[C@H](CO)[C@H]2c3ccccc3NC[C@H]21`, the outcome was inactive. For `C[C@@H]1CN([C@@H](C)CO)S(=O)(=O)c2ccc(-c3ccncc3)cc2O[C@@H]1CN(C)C(=O)Nc1ccc(F)cc1`, the result was inactive. The result for `O=C(NN1C(=O)C2C3C=CC(O3)C2C1=O)c1ccccc1` (stereo unspecified) reads “inactive”. As for `COc1ccccc1C(=O)NNC(=O)c1ccc(NC(=O)c2ccccc2)cc1`, the outcome was inactive. For `NS(=O)(=O)c1cccc(NC(=O)COC(=O)c2cc([N+](=O)[O-])ccc2N2CCCC2)c1`, the outcome was inactive. The result for `COc1ccccc1NC(=O)N1[C@H](C#N)[C@H](c2ccccc2)[C@H]1CO` reads “inactive”.

As for `OC[C@H]1[C@H](c2ccc(-c3cccnc3)cc2)[C@H]2CN(Cc3ccccn3)CCCCN21`, the result was inactive. As to `O=C(Nc1nnc(-c2ccccc2F)s1)c1ccccc1F`, the outcome was inactive.

`C[C@H]1CN([C@@H](C)CO)C(=O)Cc2cc(NC(=O)Cc3cn(C)c4ccccc34)ccc2O[C@@H]1CN(C)Cc1ccccc1`: the result was inactive. As to `CC(C)NC(=O)N(C)C[C@@H]1Oc2c(NC(=O)c3nc4ccccc4s3)cccc2C(=O)N([C@H](C)CO)C[C@H]1C`, the outcome was inactive. Consider `O=C(C[C@H]1CC[C@H]2[C@@H](COC[C@H](O)CN2S(=O)(=O)c2cccc(Cl)c2)O1)Nc1ccccc1`, for which the result was inactive. The result for `COc1ccc(-c2ccc([C@H]3[C@H]4CN(C(=O)c5ccc6c(c5)OCO6)CCCCN4[C@H]3CO)cc2)cc1` reads “inactive”; that for `O=C(N/N=C/c1c[nH]c2ccccc12)c1cc2ccccc2o1`, “inactive”.

On to `COc1cc([N+](=O)[O-])ccc1NC(=O)CN1CCCC1`, for which the result was inactive. Turning to `COCC(=O)Nc1ccc2c(c1)OC[C@H](C)N(C)C[C@@H](C)[C@@H](OC)CN(C)C2=O`, the result was inactive. `Cc1ccc(S(=O)(=O)NCCC(=O)Nc2ccc(C)c(Cl)c2)cc1C`: the outcome was inactive.

In the case of `COc1ccc(-c2cc(=O)oc3cc(OCC(=O)N[C@@H](Cc4c[nH]c5ccccc45)C(=O)O)ccc23)cc1`, the outcome was inactive. To `C[C@H]1CN([C@@H](C)CO)S(=O)(=O)c2ccc(C3=CCCC3)cc2O[C@H]1CN(C)C(=O)Nc1ccc2c(c1)OCO2` belongs “inactive”; to `O=C(C[C@H]1C[C@@H]2c3cc(NC(=O)Nc4ccc(C(F)(F)F)cc4)ccc3O[C@@H]2[C@@H](CO)O1)NCC1CC1`, “inactive”.

With `CC(C)(C)N1C(=O)c2c(C(=O)OCc3ccccc3)[nH]c(-c3ccccc3)c2C1=O`, the outcome was inactive.

`Cc1ccc(S(=O)(=O)Nc2nc3ccccc3s2)cc1[N+](=O)[O-]`: the outcome was inactive. As to `O=C(N/N=C/c1ccc(Cl)c(Cl)c1)c1ccc2nc[nH]c2c1`, the result was inactive. Take `O=C(COc1ccc([N+](=O)[O-])cc1)Nc1cccc(C(=O)Nc2ccccc2C(=O)O)c1`: the outcome was inactive. With `O=C(NCCc1c[nH]c2ccccc12)C(=O)NCC1CCCO1` (stereo unspecified), the result was inactive. On to `Cc1ccc(NC(=O)O/N=C/c2cccc([N+](=O)[O-])c2)cc1`, for which the result was inactive. Turning to `Cc1ccc(S(=O)(=O)N(C)C[C@@H]2Oc3cc(C4=CCCC4)ccc3S(=O)(=O)N([C@@H](C)CO)C[C@@H]2C)cc1`, the outcome was inactive. As for `CCn1ccnc1CN(C)C(=O)c1ccc2nc(Cc3ccc(OC)cc3)oc2c1`, the outcome was inactive. In the case of `C[C@@H]1CCCCO[C@@H](CN(C)Cc2ccncc2)[C@H](C)CN([C@H](C)CO)C(=O)c2cc(NC(=O)Cc3ccccc3)ccc2O1`, the result was inactive. As to `C[C@@H]1CN([C@H](C)CO)S(=O)(=O)c2ccc(-c3ccncc3)cc2O[C@@H]1CN(C)C(=O)Nc1ccc(C(F)(F)F)cc1`, the result was inactive.

For the molecule `CC(C)NC(=O)N1C[C@@H]2[C@H](c3ccccc31)[C@H](CO)N2C(=O)c1ccccn1`, the outcome was inactive.

(Values after PubChem BioAssay AID720646 (Broad Institute, 2013).)
